A selection: hits, their analogues and other compounds. The true share with any hit is near 11%.
IMPase inh = qHTS Assay for Identifying the Cell-Membrane Permeable IMPase Inhibitors. Inositol monophosphatase 1 (Rattus norvegicus), P97697. CHO-M1 cells, IP1 accumulation, HTRF TR-FRET ratio. inhibition (IP1 accumulation), % at 46.1 µM. 120,000 tested, under 10 active. AID 901, 2007; active means well fitted curve in the direction sought with a large enough effect in the signal ratio, not every such curve was filed as active; inconclusive means small, poorly fitted or top-dose-only effect, or a change in a side signal; inactive means no such curve, though single readings can be large or run the other way; the % refers to the signal ratio;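 further: cells stimulated with carbachol in lithium chloride buffer; higher means more IMPase inhibition seen as more IP1 and lower FRET ratio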
Target sequence (P97697 whole entry, looked up): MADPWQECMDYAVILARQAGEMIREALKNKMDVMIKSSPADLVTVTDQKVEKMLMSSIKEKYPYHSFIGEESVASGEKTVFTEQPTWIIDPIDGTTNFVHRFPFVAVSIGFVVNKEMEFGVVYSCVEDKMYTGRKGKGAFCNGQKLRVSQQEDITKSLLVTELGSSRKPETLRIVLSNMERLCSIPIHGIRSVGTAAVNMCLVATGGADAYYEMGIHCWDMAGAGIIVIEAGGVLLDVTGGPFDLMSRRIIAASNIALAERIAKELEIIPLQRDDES
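CHO-M1 cells (CHO stably expressing M1 receptor), compound up to 46 uM final, stimulated with carbachol (50 uM as added) in buffer with 50mM LiCl, pH 7.4, 30 min at 37C. Cytosolic IP1 read by TR-FRET; AC50 from Hill fits.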
IMPase Li inh = qHTS Assay for Identifying the Cell-Membrane Permeable IMPase Inhibitors: Potentiation with Lithium; CHO-M1 cells, IP1 TR-FRET (IP-One), carbachol + lithium; Potency, µM (highest dose often 59.4 µM), actives largely listed as inhibitors; 0.35% of 210,000 active;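 further: IP1 builds up when IMPase is blocked and the TR-FRET signal falls; nearly all actives have a fitted effect of over 50% in size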
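Concentration–response in CHO-M1 cells, lithium-potentiated; 30 min at 37C. IP1 detected by competitive TR-FRET after 10 min lysis at RT. Hill-fitted AC50.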
HPGD block = qHTS Assay for Inhibitors of HPGD (15-Hydroxyprostaglandin Dehydrogenase) | 4.3% of 150,000 active | purified HPGD, NADH fluorescence kinetic, PGE2 substrate | Potency, µM, actives largely listed as inhibitors; active means well fitted inhibition curve with a large enough effect, not every such curve was filed as active; inconclusive means small, poorly fitted or top-dose-only effect, or another doubt; inactive means no such curve, though single readings can be large or run the other way
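NADH formation kinetics: reaction with 30 uM PGE2 and 1 mM NAD+ (final), 20 nM enzyme, Tris-HCl pH 8 with Tween 20, after 15 min compound preincubation at room temperature. Fluorescence change, last versus first of five reads.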
ALDH1A1 block = qHTS Assay for Inhibitors of Aldehyde Dehydrogenase 1 (ALDH1A1). Aldehyde dehydrogenase 1A1 (Homo sapiens), P00352. Purified ALDH1A1, NADH fluorescence, propionaldehyde substrate. Potency, µM (top dose mostly 75.3 µM), hits mostly inhibitors. 7.3% of 220,000 active; active means well fitted inhibition curve with a large enough effect, not every such curve was filed as active; inconclusive means small, poorly fitted or top-dose-only effect, or another doubt; inactive means no such curve, though single readings can be large or run the other way
Target sequence (P00352 whole entry, looked up): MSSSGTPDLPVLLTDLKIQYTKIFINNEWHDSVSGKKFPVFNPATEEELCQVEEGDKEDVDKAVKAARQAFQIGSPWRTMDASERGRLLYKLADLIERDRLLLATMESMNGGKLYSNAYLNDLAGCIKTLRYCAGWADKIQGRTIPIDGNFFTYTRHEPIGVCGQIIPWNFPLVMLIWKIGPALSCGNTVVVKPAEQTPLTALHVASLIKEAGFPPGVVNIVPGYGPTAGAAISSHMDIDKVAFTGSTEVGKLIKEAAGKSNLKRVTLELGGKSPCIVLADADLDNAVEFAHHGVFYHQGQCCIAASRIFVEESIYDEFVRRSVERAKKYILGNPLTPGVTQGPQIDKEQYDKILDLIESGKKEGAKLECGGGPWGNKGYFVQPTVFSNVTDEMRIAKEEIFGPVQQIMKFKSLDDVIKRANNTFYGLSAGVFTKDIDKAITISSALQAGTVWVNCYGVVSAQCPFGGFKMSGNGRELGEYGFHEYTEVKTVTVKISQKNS
PNC inhibitor = High Content Assay for Compounds that inhibit the Assembly of the Perinucleolar Compartment | 3.1% of 140,000 active | activity change (PNC), negative = inhibition, % at 10 µM | AID 2417, 2010 | PC3M PTB-GFP, PNC prevalence imaging, 16 h; hits give low values;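 active means readout at or below -70, meaning at least 70% loss of cells showing the perinucleolar compartment, a nuclear body marking cancer cells; inconclusive means readout between -30 and a set limit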
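Compounds are pinned in duplicate onto adhered PC3M cells stably expressing GFP-tagged PTB and incubated 16 h at 37 C. Cells are then fixed, nuclei stained with Hoechst, and PNC-positive cells counted.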
ALOX12 inhib = qHTS Assay for Inhibitors of 12-hLO (12-human lipoxygenase); Polyunsaturated fatty acid lipoxygenase ALOX12 (Homo sapiens), P18054; purified 12-hLO, xylenol orange hydroperoxide absorbance; Potency, µM (series often up to 57.1 µM), most hits filed as inhibitors; 0.12% of 150,000 active; AID 1452, 2008; further: nearly all actives have a fitted effect of over 55% in size
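Hydroperoxide formation by human 12-lipoxygenase from 40 uM arachidonic acid was followed colorimetrically via ferric-xylenol orange complex, using the 573/405 nm absorbance ratio. Enzyme concentration was 150 nM, with 30 min reaction at room temperature.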
Of the large screens only hits and unclear results are named; the others gave an inactive call. Unless noted, the call rests on the fitted dose curve; in most records, active means well fitted curve in the direction sought with a large enough effect; inconclusive means small, poorly fitted or top-dose-only effect, or another doubt; inactive means no such curve, though single readings can be large; an effect the other way counts as inactive or inconclusive.

CN(C)c1ncc2nc(-c3ccc(F)cc3)c(=O)n(CCc3ccccc3)c2n1	IMPase Li inh 10µM, ALDH1A1 block inconclusive (no result: IMPase inh, HPGD block, PNC inhibitor, ALOX12 inhib)
OCCN(CO)CO	none (no result: IMPase inh, PNC inhibitor)
CC1CCN(c2oc(-c3cccc4ccccc34)nc2C#N)CC1	IMPase inh inconclusive, HPGD block inconclusive, ALDH1A1 block inconclusive, PNC inhibitor -100
O=C(Nc1c2c(nn1-c1ccccc1)CS(=O)C2)c1ccc(S(=O)(=O)N2CCOCC2)cc1 (stereo unspecified)	none (no result: IMPase inh, HPGD block, PNC inhibitor, ALOX12 inhib)
FC(F)(F)c1ccc(CN2C[C@@H]3C(c4ccc(C(F)(F)F)cc4)C4(c5ccccc5)CC3(C4)[C@H]2c2ccccc2)cc1 (stereo partly specified)	none (no result: IMPase inh, PNC inhibitor)
Cc1ccccc1NS(=O)(=O)c1cc(C(=O)N2CCc3ccccc3C2)ccc1C	PNC inhibitor inconclusive
COc1ccc(NC(=O)c2sc3nc(Cc4ccccc4)cc(C(F)(F)F)c3c2N)cc1OC	none (no result: IMPase inh)
COc1ccc(NC(=O)Nc2sc(NS(=O)(=O)c3ccccc3)nc2C)cc1	ALDH1A1 block 8.9µM (no result: IMPase inh, HPGD block, PNC inhibitor, ALOX12 inhib)
Cc1nc(Nc2ccccc2)sc1C(=O)Nc1ccccc1	none (no result: IMPase inh, IMPase Li inh, HPGD block, PNC inhibitor, ALOX12 inhib)
Cc1ccsc1C1Nc2ccccc2C(=O)N1O (stereo unspecified)	HPGD block 18µM (no result: IMPase inh)
COc1ccc2nc(NNC(=O)COc3ccccc3)sc2c1	ALDH1A1 block 20µM (no result: IMPase inh, HPGD block, PNC inhibitor, ALOX12 inhib)
COC(=O)CC1C(C)(C)C2(O)OC34CC2C(=O)[C@@]1(C)C3CC[C@]1(C)C4=CC(=O)OC1c1ccoc1 (stereo partly specified)	HPGD block inconclusive (no result: IMPase inh, PNC inhibitor)
Cc1ccc(-c2nc(NCC3CCCO3)sc2C)cc1 (stereo unspecified)	ALDH1A1 block 28µM (no result: IMPase inh, HPGD block, PNC inhibitor, ALOX12 inhib)
C(=N/Nc1ccccn1)/c1cccnc1	none (no result: IMPase inh, PNC inhibitor)
CCN(CC)c1ccc(NC(=O)COc2ccccc2C#N)cc1S(=O)(=O)Nc1ccccc1OC	HPGD block 3.5µM (no result: IMPase inh)
CCOC(=O)OCC1OC(C#Cc2ccc(C)cc2C)C=CC1OC(=O)OCC (stereo unspecified)	none (no result: IMPase inh, IMPase Li inh, HPGD block, PNC inhibitor, ALOX12 inhib)
C/C=C/C(=O)Nc1cccc(C(F)(F)F)c1	none
COc1ccc(/C=C2\N=C(SC)NC2=O)cc1	HPGD block 22µM
CN(C)c1ccc(-c2nc(Nc3ccncc3)c3ccccc3n2)cc1	HPGD block inconclusive (no result: IMPase inh, PNC inhibitor)
N#Cc1c(NC(=O)c2ccncc2)sc2c1CCC2	ALDH1A1 block 10µM
Cc1cc(C(F)(F)F)nn1CC(=O)Nc1cccnc1	none
Nc1nc(-c2ccccc2)c(-c2ccccc2)c(-c2nc(N)nc(-c3ccccc3)c2-c2ccccc2)n1	none (no result: IMPase inh, PNC inhibitor)
COc1ccc2c(c1)CCC1C2CC[C@]2(C)[C@H](NCCCCCCN3C(=O)C=CC3=O)CC[C@@H]12 (stereo partly specified)	none (no result: IMPase Li inh, HPGD block, ALDH1A1 block, PNC inhibitor)
CC(C)(C)c1ccc(O)c(/C=N\O)c1	none
N#C/C(=C\c1coc2ccccc2c1=O)C(N)=S	ALDH1A1 block 32µM (no result: IMPase inh, HPGD block, PNC inhibitor, ALOX12 inhib)
COc1cc(-c2nc(S(=O)(=O)c3ccccc3)c(N3CCOCC3)o2)cc(OC)c1OC	ALDH1A1 block 10µM
Cn1nc(CC(=O)NC2CCCCCCCCCCC2)c2ccccc2c1=O	none
CCCCSc1nnc(NC(=O)CCc2ccccc2)s1	PNC inhibitor -81
C=C1C[C@@]23C[C@@]1(O)CC[C@@H]2[C@]12C=C[C@@H](O)[C@](C)(C(=O)O1)[C@@H]2[C@@H]3C(=O)O	none (no result: PNC inhibitor)
COc1ccccc1N1C(=O)N(C(C)=O)C2C1Nc1ccccc1N2C (stereo unspecified)	ALDH1A1 block 1.8µM, ALOX12 inhib inconclusive
CC(=O)N1CCC2(CC1)CN(c1ccccc1)C2	ALDH1A1 block 16µM (no result: IMPase inh, PNC inhibitor)
COCCSc1nnc(NC(=O)Cc2ccccc2OC)s1	ALDH1A1 block 22µM
Cc1cc(C(=O)COC(=O)c2ccc([N+](=O)[O-])o2)c(C)n1CC1CCCO1 (stereo unspecified)	ALDH1A1 block 15.8µM (no result: IMPase inh, HPGD block, PNC inhibitor, ALOX12 inhib)
CC12CN(S(=O)(=O)c3ccccc3)CC(C)(CN(S(=O)(=O)c3ccccc3)C1)C2	PNC inhibitor -113
O=C1CN(C(=O)c2ccc(Br)o2)C(c2ccccc2)c2cc(Cl)ccc2N1 (stereo unspecified)	none
OB(O)O	none (no result: IMPase inh, PNC inhibitor)
CC(C)(C)c1cc[n+](-c2nc([O-])sc2C=O)cc1	PNC inhibitor -113 (no result: IMPase inh)
CNC(=O)CSc1nnc(-c2ccco2)n1-c1ccccc1OC	IMPase inh inconclusive, ALDH1A1 block 20µM
COc1ccc(Cc2nnc(SCC(=O)N3CCCC3)o2)cc1	none (no result: IMPase inh, HPGD block, PNC inhibitor, ALOX12 inhib)
Nc1nc(CN2CCC(Cc3ccccc3)CC2)nc(Nc2ccccc2)n1	PNC inhibitor -105
CCOc1ccc2nc(NC(=O)c3ccccc3)sc2c1	none (no result: IMPase Li inh, HPGD block, ALDH1A1 block, PNC inhibitor, ALOX12 inhib)
O=C(NCc1ccccc1)c1ccc(Cl)cc1[N+](=O)[O-]	HPGD block 13µM
O=C(Nc1ccc2c(c1)OCCO2)C1CCN(C(=O)c2ccc(Br)cc2)CC1	ALDH1A1 block inconclusive
O=C(NCCCCc1ccccc1)c1ccc(Br)o1	HPGD block 14µM
O=C(COc1ccc(Cl)cc1)NCc1nnc2c3ccccc3c(-c3ccccc3)nn12	ALDH1A1 block inconclusive, PNC inhibitor -108
CCOc1ccc(NC(=O)N2CCC(NC(=O)C(Cc3ccc(OC)c(OC)c3)NC(C)=O)CC2)cc1 (stereo unspecified)	ALDH1A1 block 0.0562µM
C[C@H](OP(=O)(O)O)[C@H](N)C(=O)O	none (no result: IMPase inh, PNC inhibitor)
CCCn1c(C)nc2c(NCCN(C(C)C)C(C)C)nc(C)nc21	none (no result: IMPase inh, PNC inhibitor)
CCCCCCNC(=O)c1ccc(Br)o1	HPGD block inconclusive (no result: IMPase inh)
O=[N+]([O-])c1ccc(/C=N/N/C(=N/c2ccccn2)c2ccccn2)cc1	HPGD block 28µM, ALDH1A1 block inconclusive
Cc1ccc(-c2[nH]c3ccccc3c2C(C[N+](=O)[O-])c2ccco2)cc1 (stereo unspecified)	ALDH1A1 block 28µM
COCC(=O)N1CCC2(CC1)CCN(C(=O)NC(C)C)CC2	ALDH1A1 block inconclusive (no result: IMPase inh, PNC inhibitor)
N=C(N)SCCN1CCCCC1	ALDH1A1 block inconclusive (no result: IMPase inh, PNC inhibitor)
COC(=O)COc1ccc(Oc2nc(NC(C)(C)C)nc(N3CCOCC3)n2)nn1	none (no result: IMPase Li inh, HPGD block, ALDH1A1 block, PNC inhibitor, ALOX12 inhib)
O=C(NC(=S)Nc1ccc(Oc2ccccc2)cc1)c1ccc(Cl)cc1	ALDH1A1 block 14µM, PNC inhibitor inconclusive, ALOX12 inhib inconclusive

Compound activity as filed in PubChem.
